{
  "source": "PubChem BioAssay (NCI)",
  "note": "Compounds without any hit were thinned out: in the full panel of roughly 83,000, 20% have a hit.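 Cell lines were cultured in 96-well plates, exposed to a single compound concentration, and assessed for percent growth 48 hours later.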 Values without a mark were called inactive. Calls of active or inactive are those of the source. The calls were made as follows: active = growth percent below 10; inactive = the rest.",
  "data": [
    {"system": "SW-620 colon", "assay": "NCI-60 one-dose screen, 48 h (100 = growth as untreated, 0 = no growth, -100 = all killed)", "conditions": "10 µM unless noted", "values": [
      {"smiles": "O=C(CCSc1nnc2n(Cc3ccccc3)c(=O)c3c4c(sc3n12)CCCC4)N1CCN(c2ccccc2)CC1", "growth": "101%"},
      {"smiles": "Cc1nc2c(c(=O)[nH]1)C(c1ccccc1)c1ccc3ccccc3c1O2", "note": "(centres undefined)", "growth": "20.9%"},
      {"smiles": "CC(=O)OC(c1ccccc1)C1CCOC1=O", "note": "(centres undefined)", "growth": "102%"},
      {"smiles": "COc1cccc(/C=C/C(=O)c2cc3c(N)c(C(=O)Nc4cccc5ccccc45)sc3nc2C)c1", "growth": "-1.14% (active)"},
      {"smiles": "Cc1cc2c(cc1C)N(C(=O)CCl)CC(=O)N2", "growth": "-48.2% (active)"},
      {"smiles": "CC1(C)OB(O)c2cc(-c3nc4ccc5[nH]ncc5c4c4c3CCCC4)ccc21", "growth": "59.4%"},
      {"smiles": "CCN1C(=O)N(CC)C2C1NN=c1s/c(=C\\c3ccc(C(F)(F)F)cc3)c(=O)n12", "note": "(centres undefined)", "growth": "20.7%"},
      {"smiles": "COCCn1cc(-c2csc(-c3c[nH]c4ccc(Br)cc34)n2)c2cccnc21", "growth": "27.9%"},
      {"smiles": "O=C1/C=C/[C@@H](O)[C@@H]2C[C@@H](O)C[C@H]2/C=C/CCC[C@H](CCO)O1", "growth": "-46% (active)"},
      {"smiles": "O=C(/C=C(O)/C=C/c1cccc2[nH]ccc12)/C=C/c1cccc2[nH]ccc12", "growth": "50.5%"},
      {"smiles": "CCn1c(-c2cc3c([nH]c4ccccc43)c(-c3cccc(O)c3)n2)n[nH]c1=S", "growth": "62.8%"},
      {"smiles": "CC1=C(C(=O)Nc2nc(-c3ccc(Cl)cc3)cs2)[C@H](c2ccc(O)cc2)NC(=O)N1", "growth": "102%"},
      {"smiles": "CCCCCCCCCCCCCCCCCC1=NC(C)(C)CN1CC(C)O", "note": "(centres undefined)", "growth": "3.6% (active)"},
      {"smiles": "CCCCCCCC/C=C\\CCCCCCCCOc1ccc(CC(=O)NCC[N+]2(C)CCOCC2)cc1", "growth": "81.2%"},
      {"smiles": "CNC(=O)c1ccccc1Nc1nc(Nc2cc(OC)c(OC)c(OC)c2)ncc1Br", "growth": "5.27% (active)"},
      {"smiles": "O=C(Nc1ccc(Br)cc1)C1=NCCCCN1", "growth": "67.3%"},
      {"smiles": "N#Cc1nc(-c2ccccc2)oc1S(=O)(=O)N1CCN(c2ccc(F)cc2)CC1", "growth": "32.9%"},
      {"smiles": "C=Cc1cnc(Nc2ccc(OC)cc2)nc1NCCCNC(=O)C1CCC1", "growth": "47.5%"},
      {"smiles": "CN1CCN(Cc2ccc(NC(=O)c3cncc(C#Cc4cnc(N)c5ncccc45)c3)cc2C(F)(F)F)CC1", "growth": "-16.9% (active)"},
      {"smiles": "CN1CCN(Cc2ccc(NC(=O)c3cncc(C#Cc4cnc(N)c5ccc(F)cc45)c3)cc2C(F)(F)F)CC1", "growth": "-64.4% (active)"},
      {"smiles": "O=C1Nc2ccccc2/C1=C\\c1c[nH]c2ccc(Br)cc12", "growth": "93.7%"},
      {"smiles": "NC(=O)c1c(NC(=O)c2cccs2)sc2c1CCC(=O)C2", "growth": "15.1%"},
      {"smiles": "O=c1nc(-c2ccccc2)c2cc(-c3ccc(C(F)(F)F)nc3)ccc2[nH]1", "growth": "101%"},
      {"smiles": "O=C1C(Nc2ccccn2)=C(I)C(=O)c2ncccc21", "growth": "-64.6% (active)"},
      {"smiles": "Cc1ccc(-c2csc(NC(=O)c3ccccc3CN3C(=O)c4ccccc4C3=O)n2)cc1", "growth": "100%"},
      {"smiles": "COC(=O)CC[C@@H]1O[C@@H](c2ccc(F)cc2)[C@@H](O)[C@H]1O", "growth": "101%"},
      {"smiles": "O=c1cc(-c2ccccc2)[nH]c2ncc(-c3ccc(F)cc3)n12", "growth": "40.3%"},
      {"smiles": "Oc1c(CN2CCOCC2)cc(COCc2ccccc2)c2cccnc12", "growth": "28.9%"},
      {"smiles": "CCS/C(Nc1ccccc1)=C(\\C#N)C(=O)Nc1ccc(OC)cc1", "growth": "18%"},
      {"smiles": "COc1cc(NC(=O)c2cncnc2Nc2ccc3c(ccn3Cc3ccccn3)c2)cc(OC)c1", "growth": "23.6%"},
      {"smiles": "OCCNCCNC(Cc1ccc(Cl)cc1)c1ccccc1", "note": "(centres undefined)", "growth": "107%"},
      {"smiles": "N#Cc1cccc(C2C3=C(COC3=O)N(CCO)c3cc4c(cc32)OCO4)c1", "note": "(centres undefined)", "growth": "16.3%"},
      {"smiles": "CN(Cc1ccccc1)c1nc(Cl)c(C2CC(c3ccccc3)=NN2c2ccccc2)s1", "note": "(centres undefined)", "growth": "101%"},
      {"smiles": "C=C1C(=O)O[C@H]2[C@H]1CC/C(CNC(=O)c1c[nH]c3ccc(F)cc13)=C\\CC[C@@]1(C)O[C@@H]21", "growth": "-48.9% (active)"},
      {"smiles": "COc1cc(/C=N/Nc2ccc(Br)cc2)cc(OC)c1OC", "growth": "46.8%"},
      {"smiles": "CCOC(=O)c1c(C)nc2c(c1N)/C(=C/c1ccc(OC)cc1)C(=O)N2Cc1ccccc1", "growth": "55.6%"},
      {"smiles": "Cn1c(=O)c2[nH]c(SCC(=O)Nc3ccc(C(=O)/C=C/c4ccccc4Cl)cc3)nc2n(C)c1=O", "growth": "95.8%"},
      {"smiles": "CCN(CC)CCCOc1ccc2ncnc(Nc3ccc(Oc4cccc(C(F)(F)F)c4)c(Cl)c3)c2c1", "growth": "-87% (active)"},
      {"smiles": "Nc1nc(N)c2c(n1)NC(c1ccc(Cl)cc1)C1CCc3ccccc3C1=N2", "note": "(centres undefined)", "growth": "63.8%"}
    ]}
  ]
}
